The target of the test is T1, B1ALK7|Q14155-1|Q14155-5 (UniProt Q14155).
T1 sequence (whole entry): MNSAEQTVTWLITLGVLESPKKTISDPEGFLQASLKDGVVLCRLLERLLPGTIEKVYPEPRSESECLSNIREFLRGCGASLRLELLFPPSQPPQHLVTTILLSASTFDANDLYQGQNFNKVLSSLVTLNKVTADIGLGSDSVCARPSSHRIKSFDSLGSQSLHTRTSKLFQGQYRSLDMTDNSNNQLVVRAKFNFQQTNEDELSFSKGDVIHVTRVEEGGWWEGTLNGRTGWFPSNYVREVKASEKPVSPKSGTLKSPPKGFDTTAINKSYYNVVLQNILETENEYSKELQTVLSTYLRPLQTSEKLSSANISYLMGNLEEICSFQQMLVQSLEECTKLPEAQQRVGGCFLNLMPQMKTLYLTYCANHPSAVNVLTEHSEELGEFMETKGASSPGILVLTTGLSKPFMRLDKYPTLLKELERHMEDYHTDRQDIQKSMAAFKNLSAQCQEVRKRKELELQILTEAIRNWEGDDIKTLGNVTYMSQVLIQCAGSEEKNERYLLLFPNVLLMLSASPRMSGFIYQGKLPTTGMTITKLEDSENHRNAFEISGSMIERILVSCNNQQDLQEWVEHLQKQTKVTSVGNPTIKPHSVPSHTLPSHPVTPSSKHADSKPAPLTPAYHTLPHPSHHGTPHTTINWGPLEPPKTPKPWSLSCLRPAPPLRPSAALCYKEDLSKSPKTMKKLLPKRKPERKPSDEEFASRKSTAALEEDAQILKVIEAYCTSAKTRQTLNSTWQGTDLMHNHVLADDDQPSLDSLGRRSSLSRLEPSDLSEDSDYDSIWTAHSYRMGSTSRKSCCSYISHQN
As to the kind of experiment: NP40-soluble protein abundance relative to vehicle (solubility fold change) (ratio); higher = more soluble protein in presence of GTP. How it is done:
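Solubility proteome profiling in Jurkat crude lysate. Lysate was treated with Mg-GTP (0.1-10 mM) for 10 min at room temperature and 3 min at 37 °C, then solubilised with 0.8% NP40 and benzonase, followed by ultracentrifugation. Proteins were quantified by TMT10 LC-MS/MS; the value is the NP40-soluble abundance relative to the NP40-processed vehicle, from 3 independent experiments.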

± gives the standard deviation of the averaged measurements. Of roughly 5,400 targets only a part is listed; those with the largest changes were picked by preference.

Consider `Nc1nc2c(ncn2[C@@H]2O[C@H](COP(=O)(O)OP(=O)(O)OP(=O)(O)O)[C@@H](O)[C@H]2O)c(=O)[nH]1` [guanosine triphosphate], for which the NP40-soluble protein abundance reads like this: (concentration: 0.1mM) 0.994 ± 0.036; (concentration: 0.5mM) 0.9903 ± 0.0023; (concentration: 1mM) 1.004 ± 0.007; (concentration: 2mM) 1.01 ± 0.028; (concentration: 4mM) 0.996 ± 0.015; (concentration: 6mM) 0.9797 ± 0.0044. Further, the NP40-soluble protein abundance reads like this: (concentration: 8mM) 1 ± 0.033; (concentration: 10mM) 0.977 ± 0.046.

Values taken from the supplement of paper PMC6411743.
